Assay outcomes: PubChem BioAssay, several laboratories
Kir21 inh: inhibitors of mouse Kir2.1 inward-rectifier potassium channel. actives 0.85% (n = 310,000). HEK293-Kir2.1, FluxOR thallium flux fluorescence; active compounds read low. Inward rectifier potassium channel 2 (Mus musculus), P35561. B-score at 10 µM;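 active = fluorescence ratio B-score at or below minus 3 SD of library scores, with starting-brightness B-score within 2 SD, cut at about -4.2 in these data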;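 note: channel flux triggered by added potassium and thallium sulfate stimulus; B-score of peak minus minimum fluorescence over baseline after thallium stimulus; more negative B-score means stronger Kir2.1 block with less thallium influx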
ANO1 block: TMEM16A chloride channel inhibitors, primary screen, cell-based, HTS. Anoctamin-1 (Mus musculus), Q8BHY3. HEK293 TMEM16A/YFP iodide influx fluorescence, ionomycin. normalized B-score (activity score, 25-100; higher = stronger inhibition) at 10 µM. actives 1.2% (n = 310,000);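 active = ratio plate-corrected score three or more library SD toward inhibition, starting fluorescence score within five deviations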;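 note: score derived from kinetic fluorescence span divided by baseline fluorescence per well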
CHT block: inhibitors of human choline transporter CHT; actives 0.86% (n = 310,000); High affinity choline transporter 1 (Homo sapiens), Q9GZV3; CHT-expressing cells, membrane potential dye, choline response; active compounds read low; AID 488975, 2010; B-score at 10 µM;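 active = B-score over 3 SD under the library average, and starting fluorescence ratio not unusually high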;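 note: choline stimulus applied at its EC90 after an EC20 pre-addition; B-score computed on integrated fluorescence ratio after choline addition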
CHT allo act: CHT positive allosteric modulators, primary screen, cell-based, membrane potential dye, choline EC20. actives 0.49% (n = 310,000). B-score at 10 µM. High affinity choline transporter 1 (Homo sapiens), Q9GZV3. AID 488977, 2010. CHT-expressing cells; active compounds read high; LV-AA mutant CHT in HEK293 cells;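 active = initial fluorescence not abnormally high and integrated response B-score, plate-corrected, over 3 SD above library mean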
GPR7 antagonist: GPR7 receptor antagonists, primary screen, cell-based, fluorescence, single concentration; Neuropeptides B/W receptor type 1 (Homo sapiens), P48145; GPR7-expressing cells, fluorescence antagonist assay; inhibition, % at 4.4 µM; actives 1.1% (n = 290,000); in the data active = inhibition above about 16%, passing the limit was not always enough;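 note: cells stimulated with the agonist NPW; 0% = agonist with vehicle and 100% = vehicle without agonist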
Target sequence (P48145 whole entry, looked up): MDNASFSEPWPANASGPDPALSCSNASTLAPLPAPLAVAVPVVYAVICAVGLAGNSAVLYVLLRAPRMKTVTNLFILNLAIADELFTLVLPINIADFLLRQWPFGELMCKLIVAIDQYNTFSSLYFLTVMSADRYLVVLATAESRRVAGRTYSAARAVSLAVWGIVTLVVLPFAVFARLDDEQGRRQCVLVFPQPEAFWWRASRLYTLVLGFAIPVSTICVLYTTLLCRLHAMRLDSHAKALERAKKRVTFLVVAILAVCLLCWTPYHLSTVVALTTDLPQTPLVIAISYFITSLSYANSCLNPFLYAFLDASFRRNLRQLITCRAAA
ANO1 activ: TMEM16A chloride channel activators or potentiators, primary screen, cell-based, HTS | HEK293 TMEM16A/YFP-H148Q/I152L, iodide quench fluorescence; active compounds read low | B-score at 10 µM | actives 0.3% (n = 340,000);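 active = fluorescence-ratio B-score plate-corrected deviation score at least 3 library SD below zero, with starting fluorescence score within 5 deviations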;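 note: channel opened by trigger with iodide after compound preincubation; score built on the fluorescence ratio of max minus min over baseline; more negative score means more quench and so TMEM16A activation or potentiation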
TMEM16A reconf: TMEM16A chloride channel inhibitors, confirmation, cell-based, re-confirmation; inhibition, % at 10 µM; AID 652189, 2013; HEK293 TMEM16A/YFP-H148Q, iodide quench fluorescence; ionomycin added to raise cell calcium; actives 39% (n = 2,300); shares compounds with ANO1 block;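 active = mean duplicate percent inhibition, scaled so buffer wells are 0 and the reference blocker 100, over three buffer SD above buffer mean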
HEK293 Ca mobil: calcium mobilization in TMEM16A/YFP HEK293 cells, confirmation, counter-screen for TMEM16A inhibitor project | shares compounds with ANO1 block | Fluo4 calcium mobilization | calcium response (% of ionomycin), % at 10 µM | actives 2% (n = 2,300) | AID 652231, 2013;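 active = duplicate-averaged calcium signal over 20% of the ionomycin maximum, relative to buffer baseline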;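 note: each well's signal is peak minus trough fluorescence divided by its pre-addition baseline; 0% = buffer wells and 100% = ionomycin wells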
Parental YFP cnt: iodide YFP quench changes in parental YFP-HEK293, counter-screen for TMEM16A inhibitor project, cell-based. YFP ratio F(max-min)/F0 at 10 µM. shares compounds with ANO1 block. 2,300 tested, under 10 active. ionomycin;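 active = yellow fluorescent protein signal ratio exceeding the buffer control mean by over 5 SD of those controls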;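 note: ratio is mean of duplicate wells from kinetic YFP trace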
ClC-1 inh: ClC-1 chloride channel inhibition, selectivity assay for TMEM16A inhibitor project, cell-based, voltage-dependent ClC-1 | shares compounds with ANO1 block | CHO ClC-1-YFP, iodide influx fluorescence quench; iodide control reads 0, buffer control 100 | ratio percent, % at 10 µM | 2,300 tested, under 10 active | AID 652236, 2013;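 active = duplicate-mean ratio percent above the mean of iodide-only control wells, which defines zero, plus 5 of their SD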;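 note: higher percent means stronger block of ClC-1 iodide influx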
The depositor's hits bear a star; i = inactive; · = no result given. This is a sample that favours compounds with a hit; in the whole collection about 3.7% have one here.

SMILES	Kir21 inh	ANO1 block	CHT block	CHT allo act	GPR7 antagonist	ANO1 activ	TMEM16A reconf	HEK293 Ca mobil	Parental YFP cnt	ClC-1 inh
COc1ccc(OCC(=O)OCC(=O)NC2CCCCC2C)cc1 (stereo unspecified)	·	·	·	·	·	i	·	·	·	·
COc1ccc(OCCSc2ncccn2)cc1	-0.8	i	i	i	0	i	·	·	·	·
CCN1CCN(C(CNS(=O)(=O)c2cccs2)c2cccnc2)CC1 (stereo unspecified)	0.38	i	i	i	-7	i	·	·	·	·
O=C(Nc1ccc2c(c1)C(=O)N(CC1CCCO1)C2=O)c1ccc(Cl)c(Cl)c1 (stereo unspecified)	1.2	100*	i	i	-12	i	52%*	i	-0.89	-26
COc1ccc(-c2noc(CN(C(=O)c3cccs3)C(C)C)n2)cc1	-0.01	100*	i	i	-14	i	i	i	-0.96	1
OC(CNCC(c1ccc(Cl)cc1Cl)c1c[nH]c2ccccc12)c1ccccc1 (stereo unspecified)	-0.4	i	i	i	19	i	·	·	·	·
CCOC(=O)C1=C(C)N=c2s/c(=C/c3ccc(OCC(=O)O)cc3)c(=O)n2C1c1ccc(F)cc1 (stereo unspecified)	0.87	i	i	i	-9	i	i	30%*	-0.86	-16
CCC1=C(OC(=O)N(CC)CC)N2C(=O)OC(=NCC3CC3)[C@]2(Cc2ccccc2)[C@H]2C1=CC[C@H]1C(=O)N(c3ccccc3)C(=O)[C@H]12	-0.74	i	i	i	·	i	·	·	·	·
CCCCN(CCCC)c1nc(OC)nc(-n2nnc(C(C)=O)c2C)n1	-0.01	25*	i	i	-3	i	17%*	i	-1.1	-12
COc1ccc(/C=C2\Oc3cc(OCC(=O)N4CCC[C@H]4CO)ccc3C2=O)c(OC)c1	-1.6	i	i	i	-7	i	·	·	·	·
CN(C)S(=O)(=O)c1cccc(COC(=O)c2ccc(Cl)cc2O)c1	1.4	100*	i	i	6	i	28%*	i	-0.88	-24
COc1cc2ccccc2cc1C(=O)Nc1ccccc1N1CCCC1	-0.48	i	i	i	·	i	·	·	·	·
CC(=O)c1ccccc1OCc1ccc(S(=O)(=O)Cc2ccccc2)cc1	-0.81	25*	i	i	-2	i	34%*	i	-0.62	-14
CCC(C)NS(=O)(=O)c1ccc(S(=O)(=O)N2CCCC3(CCCCC3)C2)cc1 (stereo unspecified)	-2.4	100*	i	i	1	i	52%*	i	-1.1	-30
O=C(CSc1nnc(CNc2ccc(F)cc2)n1Cc1ccco1)N1CCCC1	-0.61	25*	i	i	-8	i	i	i	-1.2	-6
Cc1cc(C2(c3ccc(O)c(C)c3)C(=O)Nc3ccccc32)ccc1O	0.32	100*	i	i	-11	i	i	i	-1.2	-27
CCCc1cc(=O)[nH]c(SCC(=O)c2cc(C)n(CCOC)c2C)n1	-2.1	i	i	i	-7	i	·	·	·	·
CC1(C)CC2(CCCN(CC(O)(c3ccccc3)c3ccccc3)C2)CCO1 (stereo unspecified)	-1.3	i	i	i	9	i	·	·	·	·
COc1cc(NS(=O)(=O)c2ccc(OC)c(C)c2C)c(OC)cc1Cl	-1.9	25*	i	i	10	i	54%*	i	-0.72	-4
CCOC(=O)c1c(C)[nH]c(C(=O)C(C)Sc2ccc(Cl)cc2)c1C (stereo unspecified)	-1.3	25*	i	i	-17	i	32%*	i	-1	-20
CC1CCCN(C(=O)N2c3ccccc3Sc3ccccc32)C1 (stereo unspecified)	0.63	i	i	i	-3	i	·	·	·	·
Cc1ccc(C)c(OCC(O)CNC2CCCC2)c1 (stereo unspecified)	-0.57	i	i	i	0	i	·	·	·	·
Cc1cc(C)nc(SCC(=O)Nc2ccc(S(=O)(=O)N3CCCCC3)cc2)n1	2.2	i	i	i	4	i	·	·	·	·
FC(F)(F)c1ccncc1-c1nnnn1-c1ccc(Cl)cc1	1.4	i	i	i	13	i	·	·	·	·
CC(C)CC1CC(=O)OC1(C)C(=O)CSc1nc2ccccc2s1 (stereo unspecified)	0.7	100*	i	i	-4	i	i	i	-1.2	-6
SMILES	Kir21 inh	ANO1 block	CHT block	CHT allo act	GPR7 antagonist	ANO1 activ	TMEM16A reconf	HEK293 Ca mobil	Parental YFP cnt	ClC-1 inh
CCCCNC(NCCCC)=C(S(=O)(=O)CC)S(=O)(=O)CC	-1.3	25*	i	i	-14	i	i	i	-1.1	-4
COc1ccc(S(=O)(=O)N2CCN(CC(=O)Nc3sccc3C(N)=O)CC2)cc1OC	·	·	·	·	·	i	·	·	·	·
CCCc1nc2ccccc2c(C(=O)OCC(=O)NCc2ccc3c(c2)OCO3)c1CC	0.01	i	i	i	-4	i	·	·	·	·
Cc1ccc(-c2nnc(CSc3nnc(C)s3)o2)cc1	-0.67	i	i	i	11	i	·	·	·	·
Nc1nc(Nc2ccc(Cl)cc2)c(NC=O)c(=O)[nH]1	0.39	i	i	i	·	i	·	·	·	·
COc1cccc(C(=O)Nc2ccc(Cl)c(C(F)(F)F)c2)c1	-0.06	25*	i	i	3	i	18%*	i	-0.98	-14
CC1(C)CC(=O)C2=C(C1)OC1=C(C(=O)CC(C)(C)C1)C2c1ccc(O)cc1O	-8.3	i	i	i	-13	i	i	i	-0.58	-4
CSc1cccc(NC(=O)/C=C/c2ccc(Cl)cc2)c1	-1.8	100*	i	i	-15	i	62%*	i	-1	-8
O=C(CCS(=O)(=O)c1ccccc1)N1CCN(c2cccc(C(F)(F)F)c2)CC1	0.68	25*	i	i	-15	i	i	i	-1.1	-15
COc1ccc([C@H]2CC(=O)C=C(c3ccc(OC)c(F)c3)C2)cc1	·	·	·	·	·	i	·	·	·	·
